Screening results deposited in PubChem by National Center for Advancing Translational Sciences (NCATS).
Sampled rows, rich in hits. Any-hit rate of the full collection: about 12%.
Sfp inh = blocks B. subtilis Sfp PPTase activity | Q9F4F7 | Biochemical Sfp PPTase activity, qHTS | Potency, µM, without a hit: largest response in the series, negative = inhibition, most hits filed as inhibitors | 310,000 tested, 3.5% active | AID 1490;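 note: the enzyme is Sfp with the accession as filed and its product quenches rhodamine fluorescence; 0% = enzyme reaction without inhibitor and -100% = no enzyme wells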
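Sfp 15 nM + cpd, 15 min RT; start w/ rhodamine-CoA 5 uM, BHQ-2-YbbR 12.5 uM (final); 50 mM Hepes pH 7.6, 10 mM MgCl2, 0.01% NP-40, 0.01% BSA; read 525/598 nm at 0 and 30 min.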
L3MBTL1 inh = blocks human L3MBTL1; AlphaScreen L3MBTL1–H3K9me1 peptide binding; Potency, µM (top dose mostly 57.1 µM), for the others: at the top dose activity, negative = inhibition, most hits filed as inhibitors; Q9Y468; 230,000 tested, 0.66% active; note: % is set by controls: 0 for no effect and ±100 for the full control effect; nearly all actives have a fitted effect of over 60% in size
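AlphaScreen assay: L3MBTL1 (50 nM final) was preincubated 30 min at room temperature with biotinylated H3(1-15)K9me1 peptide (75 nM final), then 30 min with library compounds; streptavidin donor and nickel chelate acceptor beads (10 ug/mL final) added, 30 min dark.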
G9a block = G9a (human) methyltransferase inhibition; 350,000 tested, 8.8% active; Q96KQ7; AID 504332; G9a H3K9 monomethylation, AlphaScreen, 2 h; Potency, µM (titrated, usually from 102 µM), without a hit: top-dose activity, negative = inhibition, actives largely listed as inhibitors; note: % is set by controls: 0 for no effect and ±100 for the full control effect; nearly all actives have a fitted effect of over 75% in size
Target sequence (Q96KQ7 913-1193 limits assumed): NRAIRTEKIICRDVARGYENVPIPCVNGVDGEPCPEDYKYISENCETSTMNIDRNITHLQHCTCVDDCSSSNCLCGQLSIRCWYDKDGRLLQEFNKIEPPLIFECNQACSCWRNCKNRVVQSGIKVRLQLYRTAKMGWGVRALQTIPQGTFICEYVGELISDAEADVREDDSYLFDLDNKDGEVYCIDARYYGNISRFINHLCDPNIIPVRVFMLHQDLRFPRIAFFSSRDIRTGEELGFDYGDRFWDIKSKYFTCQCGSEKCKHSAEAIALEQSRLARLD
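Step 1: enzyme (final 20 nM) with compound, 15 min RT. Step 2: substrate peptide 500 nM and SAM 20 uM, 2 h RT. Step 3: anti-H3K9me1 antibody and AlphaScreen beads, 10 min, then plate read.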
HP1b binding inh = blocks HP1-beta chromodomain binding to methylated histone tails; AlphaScreen HP1-beta / biotin-H3K9me3 peptide binding; 390,000 tested, 0.56% active; P83916; Potency, µM (series often up to 114 µM), for the others: at the highest dose activity change, negative = inhibition, hits mostly inhibitors; note: nearly all actives have a fitted effect of over 70% in size
Target sequence (P83916 whole entry, looked up): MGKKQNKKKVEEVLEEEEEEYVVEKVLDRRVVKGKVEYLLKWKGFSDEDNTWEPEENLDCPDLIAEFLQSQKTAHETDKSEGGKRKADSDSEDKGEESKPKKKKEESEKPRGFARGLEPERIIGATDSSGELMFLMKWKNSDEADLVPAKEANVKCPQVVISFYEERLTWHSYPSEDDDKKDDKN
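AlphaScreen: HP1-beta (50 nM) preformed 30 min with biotin-H3(1-18)K9me3 peptide (50 nM) in PBS pH 7.4, 0.01% Tween-20. Compound added for 30 min at RT, then streptavidin donor/nickel chelate acceptor beads (10 ug/mL) for 30 min.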
JMJD2A Tudor = inhibitors of human JMJD2A Tudor domain | 390,000 tested, 4.4% active | O75164 | AlphaScreen JMJD2A-Tudor / H3K4me3 peptide binding | AID 504339 | Potency, µM (titrated, usually from 114 µM), for the others: at the top dose activity change, negative = inhibition, usual class: inhibitors; note: % is set by controls: 0 for no effect and ±100 for the full control effect; nearly all actives have a fitted effect of over 50% in size
BAZ2B block = BAZ2B (human) inhibition. Q9UIF8. AlphaScreen BAZ2B-H3K14Ac peptide displacement. Potency, µM (titrated, usually from 114 µM), without a hit: at the top dose activity change, negative = inhibition, actives largely listed as inhibitors. 360,000 tested, 4.4% active. AID 504333; note: % is set by controls: 0 for no effect and ±100 for the full control effect; nearly all actives have a fitted effect of over 60% in size
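Complex of BAZ2B and biotin-H3K14Ac (50 nM apiece) forms over 30 min at RT, then faces library compounds up to 110 uM for another 30 min; AlphaScreen beads added, 20 min dark incubation, luminescence read.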
* hit, by the source's call; ! = not active in a repeat; [ ] = remark or other dose. Calls come from the whole dose curve; as a rule, active = well fitted curve in the direction sought with a large enough effect; inconclusive = small, poorly fitted or top-dose-only effect, or another doubt; inactive = no such curve, though single readings can be large; an effect the other way counts as inactive or inconclusive. Potency is the fitted concentration of half-maximal effect.

OCc1c[nH]c2ccccc12 was read as Sfp inh 1%, L3MBTL1 inh -7%, G9a block 13µM*!, HP1b binding inh 43%, JMJD2A Tudor -29% and BAZ2B block -11%.
For NC(N)=NS(=O)(=O)c1ccc(NC(=S)NC(=O)c2ccccc2)cc1 the results were Sfp inh 50µM*, HP1b binding inh 16%, JMJD2A Tudor -3% and BAZ2B block -13%.
For N#C/C(=N\Nc1ccc(Cl)cc1)C(=O)c1ccsc1 the results were Sfp inh 8%, L3MBTL1 inh -1%, HP1b binding inh inconclusive, JMJD2A Tudor inconclusive and BAZ2B block 25µM*.
Cc1ccc(-n2c(C)c(C)c3c(N)ncnc32)cc1 was read as Sfp inh 12%, G9a block inconclusive, HP1b binding inh -6%, JMJD2A Tudor -34% and BAZ2B block -35%.
`c1ccc(C(c2ccccc2)c2ccn[nH]2)cc1` gave Sfp inh -2%, G9a block 37%, HP1b binding inh 59%, JMJD2A Tudor -1% and BAZ2B block -1%.
CC1=NN(c2ccccc2)C(=O)/C1=C/c1c(O)n(-c2ccc(F)cc2)[nH]c1=O was read as Sfp inh -15%, L3MBTL1 inh -1%, G9a block 11µM*, HP1b binding inh inconclusive, JMJD2A Tudor 28µM* and BAZ2B block 40µM*.
Screening CCOC(=O)c1c(C)[nH]c(C)c1S(=O)(=O)N1CCC(C(=O)NCc2ccc(C)cc2)CC1 returned G9a block -8%[59 µM], HP1b binding inh 4%, JMJD2A Tudor -17% and BAZ2B block -14%.
COc1ccc(O)c(C(=O)c2cnn(-c3ccccn3)c2)c1 was read as Sfp inh 10%, L3MBTL1 inh -24%, G9a block -1%, HP1b binding inh -20%, JMJD2A Tudor -30% and BAZ2B block -35%.
`COc1ccc(CNC(=O)COC(=O)CCN2C(=O)C3CC=CCC3C2=O)cc1OC` (stereo not drawn) gave L3MBTL1 inh 7%, G9a block -15%[12.7 µM], HP1b binding inh 36%, JMJD2A Tudor -8% and BAZ2B block 10%.
For O=C(CSc1nnc2c3ccccc3c3ccccc3c2n1)Nc1ccccc1F the results were Sfp inh -63%, L3MBTL1 inh -8%, HP1b binding inh -11%, JMJD2A Tudor -22% and BAZ2B block 56µM*.
Screening Cn1c(NC(=O)c2ccccc2)c(-c2ccccn2)c(=O)c2ccccc21 returned Sfp inh -3%, G9a block inconclusive, HP1b binding inh 7%, JMJD2A Tudor 32µM* and BAZ2B block 8%.
Screening Cc1c(Cl)cccc1Nc1ncccc1C(=O)O returned Sfp inh 11%, G9a block -24%[12.7 µM], HP1b binding inh 7%, JMJD2A Tudor 25µM*! and BAZ2B block -9%.
Cc1ccc(NC(=S)Nc2ccc(C(C)C)cc2)cc1S(=O)(=O)N1CCCCCC1 was read as Sfp inh 56µM*, L3MBTL1 inh -15%, G9a block 45µM*, HP1b binding inh -23%, JMJD2A Tudor -25% and BAZ2B block -13%.
Screening CCc1ccc(Cc2cnc(NC(=O)C3=NCCN3)s2)cc1 returned Sfp inh 6%, G9a block 3%, HP1b binding inh 16%, JMJD2A Tudor -25% and BAZ2B block -3%.
O=c1c2ccccc2nc(-c2cccc(Cl)c2)n1O was read as Sfp inh 13%, L3MBTL1 inh 1%, G9a block -38%[59 µM], HP1b binding inh 38%, JMJD2A Tudor inconclusive and BAZ2B block inconclusive.
